Compounds with a hit are over-represented: about 6.8% of the library has one in this group of screens.
PMK inhibit: blocks S. pneumoniae phosphomevalonate kinase; inhibition, % at 10 µM; purified PMK, PK/LDH-coupled NADH absorbance 340 nm; AID 539; 65,000 compounds, 0.49% hits;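 active = top-ranked compounds by inhibition in the single 10 µM screen, taking a fixed number of the strongest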;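 also: 0% = full reaction with DMSO carrier and 100% = background rate without enzyme reaction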
MK inhibit: S. pneumoniae mevalonate kinase inhibition. purified MK, PK/LDH-coupled NADH absorbance 340 nm. inhibition, % at 10 µM. 65,000 compounds, 0.48% hits. AID 555;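 active = ranked among the strongest by inhibition in the single 10 µM screen, a fixed top-ranked set picked for dose follow-up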
NADH coupling: inhibitors of enzymes used to reach an NAD/NADH endpoint | coupled PK/LDH NADH assays, four targets | AID 774 | 65,000 compounds, 0.02% hits | IC50, µM (titrated, usually from 10 µM), without a hit: top-dose inhibition;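 active = single-dose screening hits from any of four coupled enzyme assays that gave an IC50 when retested across doses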;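 also: the DPM-DC format reads NADH fluorescence rather than 340 nm absorbance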
Spn DPM-DC inh: blocks S. pneumoniae diphosphomevalonate decarboxylase; purified DPM-DC, PK/LDH coupled NADH fluorescence; calls only at 10 µM; 65,000 compounds, 0.49% hits; AID 556;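 active = the 320 compounds with the highest percent inhibition in the single-dose primary screen, excluding strongly autofluorescent ones, cut at about 32% in these data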;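 also: kinetic rate of NADH fluorescence loss reporting ADP formed by the decarboxylase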
Fluor 339 460: intrinsic fluorescence of library compounds, ex339/em460 – biochemical, MLSMR library, data from DPM-DC assay, artefact control, profiling panel; 65,000 compounds, 5.5% hits; fluorescence fold increase at 10 µM; AID 709; compound autofluorescence, ex339/em460 nm, NADH buffer; active compounds read high; 1 = no-compound wells, NADH background;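 active = at 10 µM, mean starting fluorescence two-fold or more over control wells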;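 also: signal is the first read of a kinetic run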
A340 absorber: compound absorbs light at 340 nm; fold change at 10 µM; AID 708; compound absorbance at 340 nm, fold over control; 65,000 tested, under 10 active;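 active = at 10 µM dose, initial 340 nm absorbance at least 2 fold that of control wells; inactive = change under 2 fold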;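 also: initial absorbance extrapolated from kinetic A340 decline of NADH oxidation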
Numbers without * were called inactive; i = inactive; / = not tested or not shown; + = active, no number.

SMILES	PMK inhibit	MK inhibit	NADH coupling	Spn DPM-DC inh	Fluor 339 460	A340 absorber
CCOc1ccccc1NC(=O)Cn1nnc(-c2ccc(OCC)c(OCC)c2)n1	6	9	5%	i	1.1	1.1
Cc1cc(C(=O)N2CCN(C(=O)C3CCCO3)CC2)no1 (stereo not drawn)	13	5	6%	i	1.1	1
CCOC(=O)CSc1n[nH]c(-c2cccnc2)n1	25*	0	9%	i	1	1
CCOC(=O)c1c(C)c(C(=O)NCCCOC(C)C)c(C)n1C	13	4	6%	i	1.1	0.98
CN(C)c1oc(-c2ccccc2)nc1C#N	20	8	14%	/	2.1*	1.1
Cc1cc(=O)n2nc(N3CCC(C(=O)NCCC4=CCCCC4)CC3)sc2n1	2	0	1%	i	1.1	1
COc1ccccc1N1CCN(CC(=O)c2ccc3ccn(C(C)=O)c3c2)CC1	0	3	2%	i	1.3	1.1
CCOc1c(Br)ccc2c1sc1nc[nH]c(=O)c12	0	5	2%	i	1.1	1.1
CCN(CC)S(=O)(=O)c1cccc2c(N(C)C)cccc12	16	0	7%	i	1.9	1
Cc1cc(=O)[nH]c2c(C)c(N)ccc12	13	10	12%	/	3.9*	1.1
O=C(CN1CCC(O)(c2ccccc2F)CC1)NCCc1c[nH]c2ccccc12	0	7	2%	i	1.1	1
c1csc(-c2ncc3ccccn23)c1	12	6	9%	/	3.4*	1.2
COc1ccc(CCNC(=O)c2ccc3nc(-c4ccco4)c(-c4ccco4)nc3c2)cc1OC	15	27	19%	i	2.4*	1
CCOC(=O)c1[nH]c(C)c(/C(O)=C2\C(=O)C(=O)N(CCCN(C)C)C2c2cccnc2)c1C (stereo not drawn)	9	10	6%	i	1	1.1
CCOC(=O)CCc1c(C)c2ccc(O)cc2oc1=O	14	9	12%	/	3.7*	1.1
COc1ccc(C2=CC(c3ccc(F)cc3)n3nnnc3N2)cc1 (stereo not drawn)	0	0	0%	i	1.1	1.1
COc1ccc(C(=O)NCCc2c[nH]c3ccccc23)cc1S(=O)(=O)N1CCOCC1	14	0	5%	i	1.1	1
CCc1ccccc1N(CC(=O)NCc1ccco1)C(=O)c1snc(C(N)=O)c1N	5	6	6%	/	3.3*	1.1
CCOc1ccc(OCC)c(N=c2oc3c(C)ncc(CO)c3cc2C(N)=O)c1	4	1	2%	i	0.97	1
COc1cccc(C(=O)Nc2ccc3nc(N4CCN(c5ncccn5)CC4)cc(C)c3c2)c1OC	0	10	5%	i	1.4	1
CCc1cc(=O)oc2cc3oc(C)c(C)c3cc12	15	6	9%	i	1.7	0.98
Cc1ccc2[nH]c(=O)c(CN(CCN3CCOCC3)C(=O)Nc3ccccc3F)cc2c1	13	+	6%	i	1.5	1
CCN1CCCC1CNC(=O)CSc1cc(=O)n(C)c2cc(Cl)ccc12 (stereo not drawn)	4	0	1%	i	1.3	1.1
CCOCCCNC(=O)C1CCN(S(=O)(=O)CC)CC1	25*	0	8%	i	1.1	1
CCOc1c(C)cc2[nH]c(CCC(=O)O)nc2c1C	11	2	3%	i	1.1	0.98
SMILES	PMK inhibit	MK inhibit	NADH coupling	Spn DPM-DC inh	Fluor 339 460	A340 absorber
O=C(NCC1COc2ccccc2O1)c1c[nH]c2ccc(S(=O)(=O)N3CCOCC3)cc2c1=O (stereo not drawn)	2	2	2%	i	2.8*	1.1
Cc1ccc(C(=O)c2cc3c(cc2N)OCCO3)cc1	27*	0	9%	i	1.1	1.1
CC(C)(C)NS(=O)(=O)c1cccc(S(=O)(=O)c2cccc(S(=O)(=O)NC(C)(C)C)c2)c1	11	0	4%	i	1.1	1
Cc1ccc2cc(-c3noc(C4CCCO4)n3)c(=O)[nH]c2c1 (stereo not drawn)	0	0	0%	/	2.2*	1.1
CCCCc1nc(N2CCOCC2)c(C#N)c2c1COC(C)(C)C2	9	3	6%	/	2.3*	1
C=CCn1c(NC(=O)c2ccccc2)c(C#N)c2nc3ccccc3nc21	16	14	15%	/	2.1*	1.1
COc1cccc(-c2nc(C(N)=O)c3[nH]c(=O)n(-c4ccccc4)c3n2)c1OC	3	3	4%	i	1.1	1.1
CC(=O)c1cnc(Nc2nc(C)c3cccc(C)c3n2)nc1C	5	2	2%	i	1.1	1.1
N=c1c(C(=O)NC2CCCCC2)cc2c(=O)n3ccccc3nc2n1CCN1CCOCC1	6	0	3%	/	3.9*	1.1
O=C(c1ccc(N2CCOCC2)nc1)N1CCOCC1	7	0	2%	i	1.1	1
O=C1CC(c2ccc(F)cc2)CC(O)=C1C=NCCN1CCN(C(=O)Nc2ccccc2)CC1 (stereo not drawn)	9	7	5%	i	1.1	1
c1ccn2c(SCc3ccc4c(c3)OCO4)nnc2c1	12	48*	21%	i	0.96	1
Fc1ccc2c(Cl)c(-c3nnc(-c4cccs4)o3)sc2c1	14	1	8%	/	3.6*	1.1
CCCCCOC(=O)CSc1nnc(-c2ccccc2)c(=O)[nH]1	13	0	4%	i	1.1	1
Cc1cc(OCc2nn[nH]n2)c2c(C)c(CC(=O)O)c(=O)oc2c1	6	0	3%	/	3.9*	1.1
CCOc1ccc2[nH]c(=O)c(CN(Cc3ccco3)Cc3nnnn3Cc3ccccc3)cc2c1	1	9	4%	i	2*	1.1
COc1cccc(-n2c(SCC(=O)N3CCCC3)nc3c([nH]c4ccccc43)c2=O)c1	9	6	3%	i	1.1	1
COc1cccc(CSc2nc3sc(C)c(C)c3c(=O)n2Cc2ccco2)c1	3	7	3%	i	1.1	1
O=C1c2oc3ccc(Cl)cc3c(=O)c2C(c2ccccn2)N1CCCN1CCOCC1 (stereo not drawn)	0	5	2%	i	1.2	1.1
CCN1CC=C2C(C1)C(c1ccc(Cl)s1)C(C#N)=C(N)C2(C#N)C#N (stereo not drawn)	1	13	5%	i	2	1
CCN1CCN(C(c2cccs2)C(C)NC(=O)c2cccnc2)CC1 (stereo not drawn)	17	0	6%	i	1.1	1
Cn1c(-c2c(N)n(C3CCCC3)c3nc4ccccc4nc23)nc2ccccc21	12	10	11%	/	3.8*	1.1
CC(C)CC(NS(=O)(=O)c1ccc2c(c1)oc(=O)n2C)C(=O)NCc1cccnc1 (stereo not drawn)	0	10	3%	i	1.1	1
